# Results published in PubChem BioAssay (Tox21).
# Inconclusive results are not listed. A number with no mark means an inactive call. Active and inactive are the calls of the source. Calls follow the shape of the dose curve; as a rule, active = well fitted curve in the direction sought with a large enough effect in the repeat runs; inconclusive = weak or mixed curves; inactive = no such curve, though single readings can be large; an effect the other way counts as inactive or inconclusive.
# Test system: not listed separately
# Experiment: qHTS assay to identify small molecule antagonists of the retinoic acid receptor (RAR) signaling pathway (AID 1159552; also: nearly all actives have a fitted effect of over 50% in size)
# Settings: C3RL4 RARE luciferase reporter, retinol-stimulated, 6 h; series mostly up to 92.4 µM; activity, negative = inhibition: at the top concentration
# Procedure, shortened: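 Overnight-plated C3RL4 reporter cells get compound, then retinol to 1 uM final; plates sit 6 hr at 37 C, 5% CO2. A luciferase reagent is added and light output recorded after 30 min at room temperature.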
# % is scaled to controls: 0 for no effect and ±100 for the full control effect.
row,SMILES,"activity, negative = inhibition"
1,CC/C(=C\C(=N/O)C(N)=O)C(C)[N+](=O)[O-] (centres undefined),7.76%
2,CC(CN)CCCN (centres undefined),40.4%
3,CCN(CC)CCc1nc(-c2ccccc2)no1,40.6% [at 42.5 µM]
4,CC(=O)NCCCS(=O)(=O)O,-9.72% [at 42.5 µM]
5,NC[C@H]1O[C@H](O[C@H]2[C@H](O)[C@@H](O[C@H]3O[C@H](CO)[C@@H](O)[C@H](N)[C@H]3O)[C@H](N)C[C@@H]2N)[C@H](O)[C@@H](O)[C@@H]1O,7.6% [at 8.39 µM]
6,C=C(C)C(=O)OCCOc1ccccc1,78.5%
7,Cc1nc2ccccc2n1Cc1ccc(Cl)cc1,-4.97% [at 42.5 µM]
8,CC(C)CCCC(C)CCO (centres undefined),0.611%
9,Cc1cccc(OCCOc2cccc(C)c2)c1,64.3%
10,C=C(C)C(=O)OC(C)C,164%
11,Nc1nc(CC(=O)O)cs1,2.28%
12,CCCC(=O)OCC,49.6%

# Test system: not listed separately
# Experiment: qHTS assay to identify small molecule agonists of the retinoic acid receptor (RAR) signaling pathway (AID 1159553)
# Settings: C3RL4 RARE luciferase reporter, agonist, 6 h; series mostly up to 73.3 µM; activation: at the top concentration
# Procedure, shortened: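 Seed C3RL4 reporter cells at 1,000 per well and incubate overnight at 37 C. Add compounds in DMSO, incubate 6 hr. Add luciferase reagent, wait 30 min at room temperature, read luminescence.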
row,SMILES,activation
1,C[Si](C)O[Si](C)(C)O[Si](C)(C)O[Si](C)C,0.0296%
2,O=C(O)C1CCC(C(=O)O)CC1 (centres undefined),-6.82%
3,Cc1occc1S,4.51%
4,CC(C)NCC(O)COc1ccc(CC(N)=O)cc1 (centres undefined),-0.47%
5,CC(C)CC=O,-0.798%
6,O=S1(=O)N=C(O)c2ccccc21,4.22%
7,O=[N+]([O-])c1cccc(Cl)c1Cl,-0.0664%
8,O=C(O)[C@@H]1[C@H]2C[C@H]3c4[nH]c5ccccc5c4CCN3C[C@@H]2CC[C@@H]1O,0.323%
9,CCCCCCCC/C=C\CCCCCCCC(N)=O,-3.49%
10,CN1CCC(=C2c3ccccc3C=Cc3ccccc32)CC1,-12.2%
11,CCc1nn(C2CCCCC2)c2cc(C3(C#N)CCC(C(=O)O)CC3)ccc12 (centres undefined),-6.77%

# Test system: not listed separately
# Experiment: qHTS assay to identify small molecule antagonists of the estrogen related receptor (ERR) signaling pathway - cell viability counter screen (AID 1224818);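 also: viability measured after 17.5 h of compound exposure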
# Settings: ERR reporter cell line viability counter screen; series mostly up to 46.1 µM; viability change, negative = cytotoxic: at the top concentration
# Procedure, shortened: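 ERR cells, 2,000/well; 6 h settle at 37 C/5% CO2; compound pin transfer (DMSO); 17.5 h at 37 C; CellTiter-Fluor, 30 min, fluorescence read.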
row,SMILES,"viability change, negative = cytotoxic"
1,CC(C)NCC(O)COc1ccc(CC(N)=O)cc1 (centres undefined),0.515%
2,OC(CCN1CCCCC1)(c1ccccc1)C1CCCCC1 (centres undefined),-4.35%
3,CN1CCC(=C2c3ccccc3C=Cc3ccccc32)CC1,-8.54%

# Test system: not listed separately
# Experiment: qHTS assay to identify small molecule antagonists of the estrogen related receptor (ERR) signaling pathway from Tox21 library - cell viability counter screen (AID 1224834); also: nearly all actives have a fitted effect of over 30% in size; also: potency is read from the fitted curve at half-maximal effect
# Settings: ERR reporter cells viability, CellTiter-Fluor, 17.5 h; series mostly up to 92.4 µM; viability change, negative = cytotoxic: at the top concentration
# Procedure, shortened: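 ERR cells, 2,000/well; 6 h settle at 37 C/5% CO2; pin-tool compound transfer in DMSO; 17.5 h at 37 C; CellTiter-Fluor, 30 min; fluorescence intensity.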
SMILES,"viability change, negative = cytotoxic",Potency
O=C(O)C1CCC(C(=O)O)CC1 (centres undefined),-1.5%,–
Cc1occc1S,0.989%,–
CC/C(=C\C(=N/O)C(N)=O)C(C)[N+](=O)[O-] (centres undefined),1.21%,–
CC(CN)CCCN (centres undefined),-0.4%,–
CC(C)NCC(O)COc1ccc(CC(N)=O)cc1 (centres undefined),0.797%,–
CCN(CC)CCc1nc(-c2ccccc2)no1,-4.51% [at 42.5 µM],–
CC(=O)O[C@H]1C[C@@H]2CC[C@@H]3[C@H](CC[C@@]4(C)[C@H]3C[C@H]([N+]3(C)CCCCC3)[C@@H]4OC(C)=O)[C@@]2(C)C[C@@H]1N1CCCCC1,-0.153% [at 42.5 µM],–
Cc1cc(NC(=O)C(=O)O)cc(C)c1Oc1ccc(O)c2c1CCC2,-2.51%,–
OC(CCN1CCCCC1)(c1ccccc1)C1CCCCC1 (centres undefined),-8.27% [at 42.5 µM],–
Nc1nc(N)c(-c2ccccc2)s1,6.02% [at 42.5 µM],–
CC(C)(C)c1ccc(S)cc1,4.37%,–
NCc1ccccc1,0.733%,–
CC(=O)N(CC(=O)N(C)C)c1ccccc1,1.21% [at 42.5 µM],–
CC(C)CC=O,1.17%,–
O=S1(=O)N=C(O)c2ccccc21,1.39% [at 42.5 µM],–
O=[N+]([O-])c1cccc(Cl)c1Cl,-0.0464%,–
CC(=O)NCCCS(=O)(=O)O,0.865% [at 42.5 µM],–
NC[C@H]1O[C@H](O[C@H]2[C@H](O)[C@@H](O[C@H]3O[C@H](CO)[C@@H](O)[C@H](N)[C@H]3O)[C@H](N)C[C@@H]2N)[C@H](O)[C@@H](O)[C@@H]1O,-5.48% [at 8.39 µM],–

SMILES,"viability change, negative = cytotoxic",Potency
Cc1ccc(C(N)=O)cc1N,4.13%,–
C=C(C)C(=O)OCCOc1ccccc1,3.14%,–
C=CC(=O)OCCOC(=O)CCC(=O)O,3.05%,–
O=C(O)[C@@H]1[C@H]2C[C@H]3c4[nH]c5ccccc5c4CCN3C[C@@H]2CC[C@@H]1O,3.39% [at 42.5 µM],–
Cn1c(NCCN(CCO)CCCc2ccc([N+](=O)[O-])cc2)cc(=O)n(C)c1=O,1.34% [at 42.5 µM],–
CCCCCCCC/C=C\CCCCCCCC(N)=O,1.54%,–
CN1CCC[C@@H]1c1cccnc1,0.723% [at 42.5 µM],–
CC(C)CCCC(C)CCO (centres undefined),0.313%,–
Cc1cccc(OCCOc2cccc(C)c2)c1,1.26%,–
CCCCCCCCCCCCCCCCCBr,-2.8% [at 19 µM],–
C=C(C)C(=O)OC(C)C,-4.47%,–
CN1CCC(=C2c3ccccc3C=Cc3ccccc32)CC1,-12.2% [at 42.5 µM],–
CCCC[C@H]1CN(CC2CCOCC2)C(=O)OC12CCN(C1(C)CCN(C(=O)c3c(C)ncnc3C)CC1)CC2,3.93%,–
CC(=O)[C@@]1(O)CC[C@H]2[C@@H]3C[C@H](C)C4=CC(=O)CC[C@]4(C)[C@H]3CC[C@@]21C,-3.43% [at 42.5 µM],–
CCc1nn(C2CCCCC2)c2cc(C3(C#N)CCC(C(=O)O)CC3)ccc12 (centres undefined),–,48.6 µM (active)
CC(=O)SCc1ccco1,6.64%,–
CCCC(=O)OCC,-4.81%,–
Cc1c(Cn2ccnc2)c2ccccc2n1CCC(=O)O,-0.529% [at 42.5 µM],–

# Molecular target: Luciferin 4-monooxygenase (Photinus pyralis) (UniProt P08659)
# Sequence (P08659 whole entry, looked up): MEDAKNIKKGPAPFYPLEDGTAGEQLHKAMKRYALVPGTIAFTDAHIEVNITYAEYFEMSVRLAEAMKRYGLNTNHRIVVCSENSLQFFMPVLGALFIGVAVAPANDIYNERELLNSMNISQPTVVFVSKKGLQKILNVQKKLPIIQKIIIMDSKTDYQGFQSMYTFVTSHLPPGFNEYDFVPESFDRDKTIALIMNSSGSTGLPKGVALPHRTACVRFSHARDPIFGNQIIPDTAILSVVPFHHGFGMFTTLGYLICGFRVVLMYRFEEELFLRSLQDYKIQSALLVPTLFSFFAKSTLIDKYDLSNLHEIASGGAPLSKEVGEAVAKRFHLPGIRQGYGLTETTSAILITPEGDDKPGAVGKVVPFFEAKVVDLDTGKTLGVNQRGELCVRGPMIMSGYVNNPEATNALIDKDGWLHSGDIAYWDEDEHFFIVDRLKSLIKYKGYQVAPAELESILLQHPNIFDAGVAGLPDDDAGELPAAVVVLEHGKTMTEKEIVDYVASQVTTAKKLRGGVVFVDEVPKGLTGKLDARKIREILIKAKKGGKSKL
# Experiment: qHTS assay to identify small molecule inhibitors of firefly luciferase (AID 1224835); also: nearly all actives have a fitted effect of over 25% in size; also: potency is read from the fitted curve at half-maximal effect
# Settings: purified P. pyralis luciferase, luminescence inhibition; series mostly up to 115 µM; activity change, negative = inhibition: at the top concentration
# Procedure, shortened: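 Quantitative HTS format; KM concentrations of both substrates. Purified P. pyralis FLuc activity quantified from luminescence images.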
SMILES,"activity change, negative = inhibition",Potency
C[Si](C)O[Si](C)(C)O[Si](C)(C)O[Si](C)C,5.22%,–
O=C(O)C1CCC(C(=O)O)CC1 (centres undefined),4.09%,–
Cc1occc1S,-0.519%,–
CC/C(=C\C(=N/O)C(N)=O)C(C)[N+](=O)[O-] (centres undefined),-9.1%,–
CC(CN)CCCN (centres undefined),3.03%,–
CC(C)NCC(O)COc1ccc(CC(N)=O)cc1 (centres undefined),-1.62%,–
CCN(CC)CCc1nc(-c2ccccc2)no1,-1.81% [at 52.9 µM],–
CC(=O)O[C@H]1C[C@@H]2CC[C@@H]3[C@H](CC[C@@]4(C)[C@H]3C[C@H]([N+]3(C)CCCCC3)[C@@H]4OC(C)=O)[C@@]2(C)C[C@@H]1N1CCCCC1,-1.37% [at 52.9 µM],–
Cc1cc(NC(=O)C(=O)O)cc(C)c1Oc1ccc(O)c2c1CCC2,–,35.6 µM (active)
OC(CCN1CCCCC1)(c1ccccc1)C1CCCCC1 (centres undefined),2.96% [at 52.9 µM],–
Nc1nc(N)c(-c2ccccc2)s1,-0.125% [at 52.9 µM],–
CC(C)(C)c1ccc(S)cc1,-4.67%,–
NCc1ccccc1,1.25%,–
CC(=O)N(CC(=O)N(C)C)c1ccccc1,-13.7% [at 52.9 µM],–
CC(C)CC=O,0.0543%,–
CC(=O)NCCCS(=O)(=O)O,0.0362% [at 52.9 µM],–
NC[C@H]1O[C@H](O[C@H]2[C@H](O)[C@@H](O[C@H]3O[C@H](CO)[C@@H](O)[C@H](N)[C@H]3O)[C@H](N)C[C@@H]2N)[C@H](O)[C@@H](O)[C@@H]1O,8.02% [at 10.5 µM],–
Cc1ccc(C(N)=O)cc1N,7.72%,–
C=C(C)C(=O)OCCOc1ccccc1,–,35.6 µM (active)

SMILES,"activity change, negative = inhibition",Potency
C=CC(=O)OCCOC(=O)CCC(=O)O,1.26%,–
O=C(O)[C@@H]1[C@H]2C[C@H]3c4[nH]c5ccccc5c4CCN3C[C@@H]2CC[C@@H]1O,2.86% [at 52.9 µM],–
Cn1c(NCCN(CCO)CCCc2ccc([N+](=O)[O-])cc2)cc(=O)n(C)c1=O,-3.21% [at 52.9 µM],–
CCCCCCCC/C=C\CCCCCCCC(N)=O,4.16%,–
CN1CCC[C@@H]1c1cccnc1,-5.02% [at 52.9 µM],–
Cc1nc2ccccc2n1Cc1ccc(Cl)cc1,0.281% [at 52.9 µM],–
CC(C)CCCC(C)CCO (centres undefined),0.738%,–
Cc1cccc(OCCOc2cccc(C)c2)c1,-2.22%,–
CCCCCCCCCCCCCCCCCBr,3.44% [at 23.6 µM],–
C=C(C)C(=O)OC(C)C,1.99%,–
CN1CCC(=C2c3ccccc3C=Cc3ccccc32)CC1,-0.896% [at 52.9 µM],–
CCCC[C@H]1CN(CC2CCOCC2)C(=O)OC12CCN(C1(C)CCN(C(=O)c3c(C)ncnc3C)CC1)CC2,1.62%,–
CC(=O)[C@@]1(O)CC[C@H]2[C@@H]3C[C@H](C)C4=CC(=O)CC[C@]4(C)[C@H]3CC[C@@]21C,-0.955% [at 52.9 µM],–
CCc1nn(C2CCCCC2)c2cc(C3(C#N)CCC(C(=O)O)CC3)ccc12 (centres undefined),5.41%,–
Nc1nc(CC(=O)O)cs1,-1.44%,–
CC(=O)SCc1ccco1,0.729%,–
CCCC(=O)OCC,4.71%,–
Cc1c(Cn2ccnc2)c2ccccc2n1CCC(=O)O,4.99% [at 52.9 µM],–
